{
  "source": "ChEMBL document CHEMBL1961873",
  "about": "“Compounds: GSK PKIS; Assays: Nanosyn kinase panel” (2012)",
  "data": [
    {"target": "Tyrosine-protein kinase Lck (Homo sapiens) (UniProt P06239)", "sequence (P06239 2-509 limits assumed)": "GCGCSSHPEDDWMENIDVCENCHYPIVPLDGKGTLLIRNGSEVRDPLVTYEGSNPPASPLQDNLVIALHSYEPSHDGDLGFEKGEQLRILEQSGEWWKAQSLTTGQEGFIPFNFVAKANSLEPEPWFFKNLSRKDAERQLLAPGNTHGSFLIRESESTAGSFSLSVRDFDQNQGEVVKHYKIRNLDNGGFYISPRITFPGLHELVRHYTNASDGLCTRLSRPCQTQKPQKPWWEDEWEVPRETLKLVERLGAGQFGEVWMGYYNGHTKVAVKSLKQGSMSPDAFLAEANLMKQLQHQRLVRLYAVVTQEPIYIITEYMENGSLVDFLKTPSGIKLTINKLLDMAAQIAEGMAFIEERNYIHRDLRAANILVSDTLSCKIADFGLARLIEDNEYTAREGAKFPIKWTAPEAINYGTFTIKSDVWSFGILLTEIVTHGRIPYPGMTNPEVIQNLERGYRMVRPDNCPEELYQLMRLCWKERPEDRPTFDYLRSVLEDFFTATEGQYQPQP", "conditions": "at 0.1 µM", "units": {"inhibition": "%"}, "values": [
      {"smiles": "N#Cc1c(NC(=O)c2cccc3ccccc23)sc2c1CCCC2", "inhibition": 2.98},
      {"smiles": "COc1cc(C=NNc2ncnc3c2cnn3-c2ccccc2)ccc1O", "inhibition": 19.4},
      {"smiles": "CC(C)=Cc1cccc2c1/C(=N/Nc1ccc(S(N)(=O)=O)cc1)C(=O)N2", "inhibition": 3.66},
      {"smiles": "Cc1ccc(NC(=O)c2ccnc(N3CCCC3)c2)cc1-c1ccc(C(=O)NCC2CC2)cc1", "inhibition": -3.71},
      {"smiles": "Nc1nc(-c2ccc3c(c2)C(=Cc2cc(Br)c(O)c(Br)c2)C(=O)N3)cs1", "inhibition": -1.54},
      {"smiles": "CS(=O)(=O)CCNCc1ccc(-c2ccc3ncnc(Nc4ccc(OCc5cccc(F)c5)c(C(F)(F)F)c4)c3c2)o1", "inhibition": 1.82},
      {"smiles": "COc1ccc(-c2coc3ncnc(N)c23)cc1", "inhibition": 1.13},
      {"smiles": "CCCN1CCC=C(c2ccc(Nc3nc(Nc4ccccc4C(N)=O)c4cc[nH]c4n3)c(C)c2)C1", "inhibition": 4.63},
      {"smiles": "O=C1NC(=O)C(c2cccc(Cl)c2)=C1Nc1ccc(O)c(Cl)c1", "inhibition": 1.6},
      {"smiles": "COc1cc2ncn(-c3cc(O[C@H](C)c4ccccc4Cl)c(C(N)=O)s3)c2cc1OC", "inhibition": 5.7},
      {"smiles": "CC1=C(C(=O)Nc2ccc3[nH]ncc3c2)C(c2ccc3ccccc3c2)CC(=O)N1", "note": "(stereo unspecified)", "inhibition": 21.1},
      {"smiles": "O=C1NC(=O)C(c2ccc(Cl)cc2)=C1Nc1ccc(Cl)c(C(=O)O)c1", "inhibition": -0.44},
      {"smiles": "c1cnn2ncc(-c3ccnc(Nc4ccc5c(c4)OCCO5)n3)c2c1", "inhibition": 3.28},
      {"smiles": "COc1cc2ncn(-c3cc(O[C@@H](C)c4ccccc4Cl)c(C(N)=O)s3)c2cc1OC", "inhibition": 4.64},
      {"smiles": "CCn1c(-c2nonc2N)nc2c(C#CC(C)(C)O)nc(CN3CCCC3)cc21", "inhibition": -0.53},
      {"smiles": "CCn1c(-c2nonc2N)nc2ccncc21", "inhibition": 1.33},
      {"smiles": "CNC(=O)c1cncc(/C=C/c2c(Cl)cccc2Cl)c1", "inhibition": 1.21},
      {"smiles": "Cc1nnc(-c2ccc(C)c(-c3ccc(C(=O)Nc4cccc(C#N)c4)cc3)c2)o1", "inhibition": 1.89},
      {"smiles": "CN(C)c1cc2c(Nc3ccc4nc(Cc5ccccc5)[nH]c4c3)ncnc2cn1", "inhibition": 7.36},
      {"smiles": "Cc1cccc(-c2n[nH]cc2-c2ccc3ncccc3n2)n1", "inhibition": 0.45},
      {"smiles": "CS(=O)(=O)CCN(CC#N)Cc1ccc(-c2ccc3ncnc(Nc4ccc(OCc5cccc(F)c5)c(Cl)c4)c3c2)o1", "inhibition": -1.83},
      {"smiles": "CCn1c(-c2nonc2N)nc2c(C#CC(C)(C)O)nc(OC[C@@H](N)c3ccccc3)cc21", "inhibition": -1.85},
      {"smiles": "CC(=O)Nc1cccc(C#Cc2cncnc2Nc2ccc(OCc3cccc(F)c3)c(Cl)c2)n1", "inhibition": 1.9},
      {"smiles": "CC1=C(C(=O)Nc2ccc3[nH]ncc3c2)C(c2ccc(Cl)c(Cl)c2)CC(=O)N1", "note": "(stereo unspecified)", "inhibition": 4.63},
      {"smiles": "O=C1Nc2ccc(C(=O)c3ccco3)cc2C1=Cc1cc(Cl)c(O)c(Cl)c1", "inhibition": 2.53},
      {"smiles": "CS(=O)(=O)Nc1ccc(N/C=C2\\C(=O)Nc3ccccc32)cc1", "inhibition": -0.69},
      {"smiles": "COc1cc2ncn(-c3cc(OCc4ccccc4Cl)c(C(N)=O)s3)c2cc1OC", "inhibition": 2.94},
      {"smiles": "Fc1cccc(COc2ccc(Nc3ncnc4sc(-c5cccs5)cc34)cc2Cl)c1", "inhibition": 0.99},
      {"smiles": "[O-][S+]1CCN(Cc2ccc(-c3ccc4ncnc(Nc5ccc(OCc6ccccc6)c(F)c5)c4c3)o2)CC1", "inhibition": 1.81},
      {"smiles": "Cc1ccc(C(=O)NC2CCCCC2)cc1-c1ccc(C(=O)NCC2CC2)cc1", "inhibition": 1.49},
      {"smiles": "Cc1nn(C)c2cc(N(C)c3ccnc(Nc4cccc(S(N)(=O)=O)c4)n3)ccc12", "inhibition": 14},
      {"smiles": "CCN1CCC(CC(=O)Nc2n[nH]c3nc(-c4cccs4)c(Br)cc23)CC1", "inhibition": -1.7},
      {"smiles": "COc1ccc(-c2nn3ncccc3c2-c2ccnc(Nc3ccc(Cl)c(C(F)(F)F)c3)n2)cc1", "inhibition": -0.04}
    ]},
    {"target": "Tyrosine-protein kinase Lck (Homo sapiens) (UniProt P06239)", "conditions": "at 1 µM", "units": {"inhibition": "%"}, "values": [
      {"smiles": "N#Cc1c(NC(=O)c2cccc3ccccc23)sc2c1CCCC2", "inhibition": 4.35},
      {"smiles": "COc1cc(C=NNc2ncnc3c2cnn3-c2ccccc2)ccc1O", "inhibition": 63.9},
      {"smiles": "CC(C)=Cc1cccc2c1/C(=N/Nc1ccc(S(N)(=O)=O)cc1)C(=O)N2", "inhibition": 14.7},
      {"smiles": "Cc1ccc(NC(=O)c2ccnc(N3CCCC3)c2)cc1-c1ccc(C(=O)NCC2CC2)cc1", "inhibition": 1.56},
      {"smiles": "Nc1nc(-c2ccc3c(c2)C(=Cc2cc(Br)c(O)c(Br)c2)C(=O)N3)cs1", "inhibition": 4.41},
      {"smiles": "CS(=O)(=O)CCNCc1ccc(-c2ccc3ncnc(Nc4ccc(OCc5cccc(F)c5)c(C(F)(F)F)c4)c3c2)o1", "inhibition": 3.95},
      {"smiles": "COc1ccc(-c2coc3ncnc(N)c23)cc1", "inhibition": 6.38},
      {"smiles": "CCCN1CCC=C(c2ccc(Nc3nc(Nc4ccccc4C(N)=O)c4cc[nH]c4n3)c(C)c2)C1", "inhibition": 7.36},
      {"smiles": "O=C1NC(=O)C(c2cccc(Cl)c2)=C1Nc1ccc(O)c(Cl)c1", "inhibition": 6.56},
      {"smiles": "COc1cc2ncn(-c3cc(O[C@H](C)c4ccccc4Cl)c(C(N)=O)s3)c2cc1OC", "inhibition": 27.7},
      {"smiles": "CC1=C(C(=O)Nc2ccc3[nH]ncc3c2)C(c2ccc3ccccc3c2)CC(=O)N1", "note": "(stereo unspecified)", "inhibition": 64.3},
      {"smiles": "O=C1NC(=O)C(c2ccc(Cl)cc2)=C1Nc1ccc(Cl)c(C(=O)O)c1", "inhibition": 0.35},
      {"smiles": "c1cnn2ncc(-c3ccnc(Nc4ccc5c(c4)OCCO5)n3)c2c1", "inhibition": 9.06},
      {"smiles": "COc1cc2ncn(-c3cc(O[C@@H](C)c4ccccc4Cl)c(C(N)=O)s3)c2cc1OC", "inhibition": 19.6},
      {"smiles": "CCn1c(-c2nonc2N)nc2c(C#CC(C)(C)O)nc(CN3CCCC3)cc21", "inhibition": 1.3},
      {"smiles": "CCn1c(-c2nonc2N)nc2ccncc21", "inhibition": 2.29},
      {"smiles": "CNC(=O)c1cncc(/C=C/c2c(Cl)cccc2Cl)c1", "inhibition": 9.89},
      {"smiles": "Cc1nnc(-c2ccc(C)c(-c3ccc(C(=O)Nc4cccc(C#N)c4)cc3)c2)o1", "inhibition": 2.99},
      {"smiles": "CN(C)c1cc2c(Nc3ccc4nc(Cc5ccccc5)[nH]c4c3)ncnc2cn1", "inhibition": 33},
      {"smiles": "Cc1cccc(-c2n[nH]cc2-c2ccc3ncccc3n2)n1", "inhibition": 4.51},
      {"smiles": "CS(=O)(=O)CCN(CC#N)Cc1ccc(-c2ccc3ncnc(Nc4ccc(OCc5cccc(F)c5)c(Cl)c4)c3c2)o1", "inhibition": -3.92},
      {"smiles": "CCn1c(-c2nonc2N)nc2c(C#CC(C)(C)O)nc(OC[C@@H](N)c3ccccc3)cc21", "inhibition": 0.18},
      {"smiles": "CC(=O)Nc1cccc(C#Cc2cncnc2Nc2ccc(OCc3cccc(F)c3)c(Cl)c2)n1", "inhibition": 1.84},
      {"smiles": "CC1=C(C(=O)Nc2ccc3[nH]ncc3c2)C(c2ccc(Cl)c(Cl)c2)CC(=O)N1", "note": "(stereo unspecified)", "inhibition": 30},
      {"smiles": "O=C1Nc2ccc(C(=O)c3ccco3)cc2C1=Cc1cc(Cl)c(O)c(Cl)c1", "inhibition": 12.8},
      {"smiles": "CS(=O)(=O)Nc1ccc(N/C=C2\\C(=O)Nc3ccccc32)cc1", "inhibition": 5.83},
      {"smiles": "COc1cc2ncn(-c3cc(OCc4ccccc4Cl)c(C(N)=O)s3)c2cc1OC", "inhibition": 19},
      {"smiles": "Fc1cccc(COc2ccc(Nc3ncnc4sc(-c5cccs5)cc34)cc2Cl)c1", "inhibition": 3.56},
      {"smiles": "[O-][S+]1CCN(Cc2ccc(-c3ccc4ncnc(Nc5ccc(OCc6ccccc6)c(F)c5)c4c3)o2)CC1", "inhibition": 7.89},
      {"smiles": "Cc1ccc(C(=O)NC2CCCCC2)cc1-c1ccc(C(=O)NCC2CC2)cc1", "inhibition": 2.85},
      {"smiles": "Cc1nn(C)c2cc(N(C)c3ccnc(Nc4cccc(S(N)(=O)=O)c4)n3)ccc12", "inhibition": 57.4},
      {"smiles": "CCN1CCC(CC(=O)Nc2n[nH]c3nc(-c4cccs4)c(Br)cc23)CC1", "inhibition": 4.73},
      {"smiles": "COc1ccc(-c2nn3ncccc3c2-c2ccnc(Nc3ccc(Cl)c(C(F)(F)F)c3)n2)cc1", "inhibition": 5.83}
    ]}
  ]
}
